In PubChem BioAssay one finds z-score data, which are given here for 25 molecules.

Values without a mark were called inactive. Calls of active or inactive are those of the source.

The target of this test is Luciferin 4-monooxygenase (Photinus pyralis) (UniProt P08659). Description: firefly luciferase enzyme inhibitors, primary screen, biochemical, luminescence, purified enzyme, 2006 set (AID 1141).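 Also: cell-free assay with purified firefly luciferase at 100 ng per well in PBS; test concentration not given here.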 Particulars: SteadyGlo luminescence, 30 min, higher = more signal, called active from +8 up or from −8 down.
Sequence of Luciferin 4-monooxygenase (Photinus pyralis) (P08659 whole entry, looked up): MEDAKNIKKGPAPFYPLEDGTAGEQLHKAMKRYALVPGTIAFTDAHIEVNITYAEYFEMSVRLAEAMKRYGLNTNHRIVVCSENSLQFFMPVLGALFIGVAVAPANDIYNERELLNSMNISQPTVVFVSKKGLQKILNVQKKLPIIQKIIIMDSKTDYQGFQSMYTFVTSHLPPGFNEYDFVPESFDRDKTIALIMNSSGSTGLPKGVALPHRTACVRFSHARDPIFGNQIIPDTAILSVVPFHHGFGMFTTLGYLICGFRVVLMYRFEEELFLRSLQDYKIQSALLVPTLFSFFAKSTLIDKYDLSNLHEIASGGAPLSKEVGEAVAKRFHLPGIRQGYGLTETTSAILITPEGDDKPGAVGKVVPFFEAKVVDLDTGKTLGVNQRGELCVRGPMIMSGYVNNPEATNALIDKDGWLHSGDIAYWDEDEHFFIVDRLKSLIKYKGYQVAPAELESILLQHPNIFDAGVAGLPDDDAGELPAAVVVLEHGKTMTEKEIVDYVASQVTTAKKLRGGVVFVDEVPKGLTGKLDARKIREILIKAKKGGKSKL
Consider `C=CC[C@]1(C(=O)O)N=C(c2ccc(OCCCO)cc2)O[C@H]1c1ccccc1CN=[N+]=[N-]`, for which the z-score was -0.893.
Take `C[N+](C)(C)CCCCNC(=O)[C@H]1C[C@H]2C(=O)N3CCC[C@H]3C(=O)N2[C@H]1c1ccc(O)cc1`: the z-score is -0.679.
For `[N-]=[N+]=NCc1ccccc1[C@@H]1OC(c2ccc(OCCCO)cc2)=N[C@]1(Cc1ccccc1)C(=O)O`, the z-score was -1.44.
Under `CN(C)CCCN1C(=O)[C@@]2(c3ccc([N+](=O)[O-])cc3)CC(=O)N(C3CCCCC3)[C@@H]2c2ccc(CO)cc21` stands 1.2.
Under `CCOC1=C2C(c3ccc(C)cc3)N(S(=O)(=O)c3ccc(C)cc3)CC2n2c(=O)n(-c3ccccc3)c(=O)n2C1` (stereo not given) stands 1.09.
For `O=C1c2ccccc2[C@](Cc2ccccc2I)(C(=O)O)[C@H](c2ccc(CO)cc2)N1Cc1ccccc1C(F)(F)F`, the z-score is 0.63.
In the case of `CCCCCCCCCCC(O)C1C=CC2C(=O)N(c3ccccc3)C(=O)C2N1Nc1ccc([N+](=O)[O-])cc1` (stereo not given) it was 1.86; in that of `CCOC(=O)C1=CC[C@@H](c2cccc(Cl)c2)N(S(=O)(=O)c2ccc(C)cc2)[C@H]1c1ccc(C#N)cc1`, 1.35; in that of `CCCCCCC#C[Si](O[C@H](c1ccccc1)c1cn([C@H](C)c2ccccc2)nn1)(C(C)C)C(C)C`, 0.425.
In the case of `O=C(NCC(F)(F)F)[C@@H]1c2ccccc2C(=O)N(Cc2ccccc2)[C@H]1c1ccc(CO)cc1` it was -0.363; in that of `O=C1OCC=C[C@H]2OC34C=CCN(c5ccc(Cl)cc5)C(=O)[C@H]3N(CCCO)C(=O)[C@@H]4[C@@H]12` (stereo not given in full), -0.429.
On to `CCOC(=O)N1C(c2ccc(OCCCO)cc2)=NC(C(=O)OC)N1C(=O)OCC` (stereo not given), for which the z-score was -1.45.
Take `Cc1ccc(S[C@]2(C(=O)NCC(F)(F)F)CC(=O)N(C3Cc4ccccc4C3)[C@@H]2c2ccc(CO)cc2I)cc1`: the z-score was -0.727.
Turning to `[N-]=[N+]=Nc1ccccc1C[C@]1(C(=O)N2CCCCC2)N=C(c2ccc(OCCCO)cc2)O[C@H]1c1ccccc1N=[N+]=[N-]`, the z-score was -3.15.
Under `C=CCNC(=O)[C@H]1[C@@H]2C(=O)O[C@@H](c3ccccc3)[C@@H](c3ccccc3)N2[C@@H](c2ccc(O)cc2)[C@]12C(=O)Nc1ccc(C#Cc3ccc(OC)cc3)cc12` stands 0.153; under `[N-]=[N+]=NCc1ccccc1C[C@]1(C(=O)NCc2ccccc2)COC(c2ccc(OCCCO)cc2)=N1`, -0.169.
Consider `O=C1OCC=C[C@H]2OC34C=CCN(CCN5CCOCC5)C(=O)[C@H]3N(CCCCCCO)C(=O)[C@@H]4[C@@H]12` (stereo not given in full), for which the z-score is -0.689.
In the case of `[N-]=[N+]=Nc1ccccc1[C@H]1OC(c2ccc(OCCCO)cc2)=N[C@@]1(CCS(=O)(=O)c1ccccc1)C(=O)N1CCOCC1` it was -15 (active); in that of `COC(=O)[C@@]1(Cc2ccccc2)[C@H]2c3cc(C(=O)N(C)C)n(Cc4cc(F)c(F)c(F)c4)c3C[C@H]2CN1C(=O)c1ccccc1`, 1.78; in that of `O=C1O[C@H](c2ccccc2)[C@H](c2ccccc2)N2[C@H]1[C@@H](C(=O)N1CCCCCCC1)[C@]1(C(=O)Nc3ccc(C#CC4=CCCCC4)cc31)[C@H]2c1ccc(O)cc1`, 0.289.
Under `[N-]=[N+]=NCc1ccccc1C[C@]1(C(N)=O)N=C(c2ccc(OCCCO)cc2)O[C@H]1c1ccccc1N=[N+]=[N-]` stands -10.3 (active); under `C=CCOC(=O)[C@H]1[C@@H]2C(=O)O[C@@H](c3ccccc3)[C@@H](c3ccccc3)N2[C@@H](c2ccc(OCCOC(=O)[C@H]3C[C@H]4C(=O)N[C@@H](CCCC[N+](C)(C)C)C(=O)N4[C@H]3c3ccc(O)cc3)cc2)[C@]12C(=O)Nc1ccccc12`, -1.28; under `CC(C)NC(=O)[C@@]1(c2ccc([N+](=O)[O-])cc2)CC(=O)N(C(C)C)[C@@H]1c1ccc(CO)cc1`, -0.979.
Under `COc1ccc([Si](C)(C)[C@@H]2[C@@H](CCn3cc([C@H](O)c4ccccc4)nn3)O[C@]3(C(=O)N(C)c4ccccc43)[C@H]2C)cc1` stands 0.431.
As to `COCCOC(=O)N1C(=O)[C@@]2(c3cc(C#CC4=CCCCC4)ccc31)[C@H](C(=O)N1CCN(c3ncccn3)CC1)[C@H]1C(=O)O[C@H](c3ccccc3)[C@H](c3ccccc3)N1[C@@H]2c1ccc(OCCO)cc1`, the z-score was -1.03.
